Screening results: PubChem BioAssay, National Center for Advancing Translational Sciences (NCATS)
BAZ2B block = blocks human BAZ2B | Q9UIF8 | AlphaScreen BAZ2B-H3K14Ac peptide displacement | Potency, µM (top dose mostly 114 µM), without a hit: at the top dose activity change, negative = inhibition, hits mostly inhibitors | hit rate 4.4% among 360,000 | AID 504333; note: % is set by controls: 0 for no effect and ±100 for the full control effect; nearly all actives have a fitted effect of over 60% in size
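Complex of BAZ2B and biotin-H3K14Ac (50 nM apiece) forms over 30 min at RT, then faces library compounds up to 110 uM for another 30 min; AlphaScreen beads added, 20 min dark incubation, luminescence read.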
HP1b binding inh = blocks HP1-beta chromodomain binding to methylated histone tails | AlphaScreen HP1-beta / biotin-H3K9me3 peptide binding | hit rate 0.56% among 390,000 | Potency, µM (doses to about 114 µM), inactives show at the highest dose activity change, negative = inhibition, hits mostly inhibitors; note: nearly all actives have a fitted effect of over 70% in size
Target sequence (P83916 whole entry, looked up): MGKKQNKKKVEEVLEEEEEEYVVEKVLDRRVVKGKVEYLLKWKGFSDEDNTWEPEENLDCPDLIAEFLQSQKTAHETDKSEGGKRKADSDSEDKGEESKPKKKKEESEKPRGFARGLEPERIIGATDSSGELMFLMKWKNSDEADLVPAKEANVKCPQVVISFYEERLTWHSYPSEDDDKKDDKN
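Compound inhibition of the preformed complex between 50 nM HP1-beta and 50 nM biotinylated H3K9me3 peptide was read by AlphaScreen. Buffer was PBS pH 7.4 with 0.01% Tween-20. Incubations ran 30 min at room temperature, with 10 ug/mL donor/acceptor beads.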
Sfp inh = inhibitors of Bacillus subtilis Sfp phosphopantetheinyl transferase; Q9F4F7; Biochemical Sfp PPTase activity, qHTS; hit rate 3.5% among 310,000; AID 1490; Potency, µM, inactives show largest response in the series, negative = inhibition, most hits filed as inhibitors;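 note: the enzyme is Sfp with the accession as filed and its product quenches rhodamine fluorescence; 0% = enzyme reaction without inhibitor and -100% = no enzyme wells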
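Sfp 15 nM + cpd, 15 min RT; start w/ rhodamine-CoA 5 uM, BHQ-2-YbbR 12.5 uM (final); 50 mM Hepes pH 7.6, 10 mM MgCl2, 0.01% NP-40, 0.01% BSA; read 525/598 nm at 0 and 30 min.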
JMJD2A Tudor inh = inhibitors of human JMJD2A Tudor domain | O75164 | AlphaScreen JMJD2A-Tudor / H3K4me3 peptide binding | Potency, µM (titrated, usually from 114 µM), without a hit: top-dose activity change, negative = inhibition, actives largely listed as inhibitors | hit rate 4.4% among 390,000 | AID 504339; note: % is set by controls: 0 for no effect and ±100 for the full control effect; nearly all actives have a fitted effect of over 50% in size
G9a inh = G9a (human) methyltransferase inhibition | G9a H3K9 monomethylation, AlphaScreen, 2 h | Potency, µM (highest dose often 102 µM), for inactives: at the highest dose activity, negative = inhibition, most hits filed as inhibitors | AID 504332 | Q96KQ7 | hit rate 8.8% among 350,000; note: % is set by controls: 0 for no effect and ±100 for the full control effect; nearly all actives have a fitted effect of over 75% in size
Target sequence (Q96KQ7 913-1193 limits assumed): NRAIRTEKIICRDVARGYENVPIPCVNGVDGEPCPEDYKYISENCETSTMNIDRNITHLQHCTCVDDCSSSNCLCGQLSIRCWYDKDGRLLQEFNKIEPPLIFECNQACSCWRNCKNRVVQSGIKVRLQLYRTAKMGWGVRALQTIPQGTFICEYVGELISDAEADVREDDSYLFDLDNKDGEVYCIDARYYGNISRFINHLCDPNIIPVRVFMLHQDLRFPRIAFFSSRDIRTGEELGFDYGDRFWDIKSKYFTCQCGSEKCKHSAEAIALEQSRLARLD
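AlphaScreen detection with an anti-monomethyl H3K9 antibody quantified product after a 2 h room-temperature reaction containing 500 nM biotinylated H3K9 peptide, 20 µM SAM and 20 nM enzyme, which had been preincubated 15 min with compound.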
* marks the source's active call; other numbers are inactive results; ? = inconclusive; . = no result shown; [ ] = dose if it differs, or a comment. This is a sample that favours compounds with a hit; in the whole collection about 12% have one here. Calls come from the whole dose curve; as a rule, active = well fitted curve in the direction sought with a large enough effect; inconclusive = small, poorly fitted or top-dose-only effect, or another doubt; inactive = no such curve, though single readings can be large; an effect the other way counts as inactive or inconclusive. Potency is the fitted concentration of half-maximal effect.

SMILES	BAZ2B block	HP1b binding inh	Sfp inh	JMJD2A Tudor inh	G9a inh
CCN(CC)CCn1c(NCc2ccccn2)nc2ccccc21	?	33.6%	?	?	?
Cc1ccc(NC(=O)CNCc2ccccc2)c(Br)c1	4.6%	36.9%	8.9%	-12.3%	51.4%[59 µM]
COc1ccc2c(C)cc(N3CCN(c4ccc(F)cc4)CC3)nc2c1	-33.9%	9.8%	?	-24.3%	-7.4%[59 µM]
OB(O)c1cc2ccccc2o1	.	49.8%	13.6%	-12.8%	.
Cn1nnc(NC(=S)NC(=O)c2ccc(-c3ccc(Br)cc3)o2)n1	-12.8%	-7.2%	-15.3%	-3.9%	?
Cc1ccc(NC(=O)Nc2nnc(SCC(=O)N3CCCCC3)s2)cc1	-1.7%	43.5%	.	-14.9%	13.5%[59 µM]
Cc1ccc(/C=C/C(=O)Nc2sc(C)c(C)c2C(=O)OC(C)C)o1	9.7%	7.8%	?	-20.5%	-3.8%[59 µM]
O=C(/C=C\c1ccccc1)Nc1ccc(NC(=O)c2ccco2)cc1	-8.6%	?	12.5%	10µM*	-7.3%
COCCNC(=S)NN(c1ccccc1)c1ccccc1	-36.8%	-12.8%	?	-26.6%	28.2µM*
COCCn1c(=S)[nH]c2cc(C(=O)NC(C)C)ccc2c1=O	?	31.6%	21.2%	?	11.2µM*
CCn1c(C)[n+](CC)c2ccc(C(=O)N(C)c3ccccc3)cc21	-27.1%	30.1%	-6.9%	-0.6%	35.5µM*
Cc1ccc2c(c1)Cc1c(nc(-c3ccc(F)cc3)nc1SCC(=O)N1CCCCC1)O2	-4.2%	34.5%	.	-11.9%	0.3%[59 µM]
Cc1ccc2c(=O)cc(C(=O)Nc3ccc(S(=O)(=O)N4CCCCC4C)cc3)oc2c1C (configuration not stated)	-15.8%	23.0%	.	-13.9%	-8.4%[59 µM]
COc1ccccc1N1C(=O)CC(Sc2nc(C)cc(C)n2)C1=O (configuration not stated)	2.3%	31.9%	12.7%	-16.3%	-6.2%[59 µM]
Cc1ccc(-c2nc(S(=O)(=O)c3ccc(C)cc3)c(N3CCCCC3)o2)cc1	?	-13.6%	.	-29.1%	15.8µM*
O=C(Nc1ccc2nn(-c3ccccc3)nc2c1)c1ccc(-c2cccc(Cl)c2)o1	-14.7%	84.3%	.	-21.9%	14.1µM*
O=C(NCc1ccc(S(=O)(=O)NC2CCCCC2)s1)c1ccccc1	-10.1%	37.1%	4.1%	1.4%	?
CC(=O)Nc1ccc(C(=O)OCC(=O)NCc2ccc3c(c2)OCO3)cc1	.	35.3%	.	-5.5%	.
COc1ccc(S(=O)(=O)NCC(c2cccnc2)N2CCN(c3ccc(F)cc3)CC2)cc1C (configuration not stated)	?	-16.0%	1.3%	?	?
Cc1cccc(NCCC(=O)c2ccc(Br)cc2)c1	?	4.4%	0.9%	?	-35.5%
COc1ccc(-c2sc3ccc(OC)cc3c2-c2ccc(OCCN3CCOCC3)cc2)cc1	.	-11.2%	.	?	.
COc1cc(OC)cc(C(=O)NCCNc2nc3cc(C)cc(C)c3cc2C#N)c1	4.1%	34.2%	-3.3%	11.1%	.
CCOc1ccc(-c2c(C)nn3c(C)c(C(=O)NCC(C)c4ccccc4)cnc23)cc1OCC (configuration not stated)	?	?	.	-31.7%	-0.3%[59 µM]
O=C(CNC(=O)c1ccccc1)N[C@@H](C(=O)Nc1cc(C(F)(F)F)ccc1Cl)c1ccccc1	.	.	.	-17.8%	.
CCOC(=O)c1c(CSc2ccc(C)cc2)n(C)c2cc(Br)c(O)c(CN(C)C)c12	44.7µM*	?	56.2µM*	31.6µM*	8.91µM*
SMILES	BAZ2B block	HP1b binding inh	Sfp inh	JMJD2A Tudor inh	G9a inh
COc1ccc(NCc2ccc([N+](=O)[O-])s2)c(OC)c1	31.6µM*	17.8µM*	-25.5%	39.8µM*	10µM*
Cc1ccc(CNC(=O)Cn2c(=O)n(-c3cccc(Cl)c3)c(=O)c3sc4ccccc4c32)cc1	-14.9%	13.9%	.	-19.2%	-1.3%[59 µM]
Cc1cc(C)c(NC(=O)CSCc2c(C)noc2C)c(Cl)c1	3.5%	18.8%	.	-14.5%	39.8µM*
N#CCCN1CCCc2cc(N=Nc3ccc(C(F)(F)F)cc3)ccc21	5.62µM*	11.2µM*	8.1%	12.6µM*	.
Cc1ccc(C)c(Cn2c(=O)c3c(nc4n3CCN4c3ccc(F)cc3)n(C)c2=O)c1	-7.8%	12.9%	.	-5.9%	-42.2%[59 µM]
CCCCCC(=O)NNC(=S)NC(C)=O	10.6%	-1.0%	79.4µM*	44.7µM*	17.8µM*
CCc1cc2c(=O)n(Cc3ccco3)c(SCC(=O)N3CCCc4ccccc43)nc2s1	-8.5%	1.9%	44.7µM*	-18.1%	-5.7%[59 µM]
c1ccc(Nc2cccc(Nc3ccccc3)c2)cc1	12.6µM*	39.8µM*	12.7%	31.6µM*	15.8µM*
O=C(Nc1ccc(F)cc1F)c1cc(-c2ccccc2O)no1	-4.1%	20.4%	.	-16.8%	-7.7%[59 µM]
COc1cc2cc(C(c3nnnn3C3CCCC3)N3CCCCCC3)c(=O)[nH]c2cc1OC (configuration not stated)	5.7%	19.9%	3.1%	-14.1%	12.6µM*
CSCC[C@H](NC(=O)Cc1c(C)c2cc3c4c(oc3cc2oc1=O)CCCC4)C(=O)O	-9.7%	31.7%	-6.1%	-18.8%	44.7µM*
CN(C)C(=S)Nc1nc2ccccc2s1	-37.4%	?	14.1µM*	3.55µM*	-10.4%[0.501 µM]
CCOc1ccccc1-n1nnc(-c2nc(-c3ccccc3)no2)c1N	-8.1%	34.0%	.	-7.0%	-0.5%[59 µM]
Clc1cccc(Nc2nc(-c3ccncc3)cs2)c1	-15.0%	15.5%	4.4%	-3.6%	-34.4%
O=C1/C(=C/c2ccco2)CCc2ccccc21	39.8µM*	?	56.2µM*	-34.9%	10µM*
CC(=O)c1cccc(NC(=O)CCCCCn2nnc3ccccc3c2=O)c1	-1.2%	24.8%	6.6%	-12.5%	14.8%
CS(=O)(=O)c1cccc(-c2nnc(NC(=O)c3ccc4c(c3)OCCO4)o2)c1	?	22.4%[57 µM]	.	-16.2%	44.0%[59 µM]
COc1ccccc1CNCc1ccc(OC)c2ccccc12	.	-15.7%	.	17.8µM*	.
O=C(O)c1[nH]c2ccccc2c1NS(=O)(=O)c1ccc(F)cc1	?	1.9%	7.1%	-20.5%	70.8µM*
COc1ccc(Nc2ccc(S(=O)(=O)N3CCCCCC3)cc2[N+](=O)[O-])cc1	10µM*	25.1µM*	-0.5%	6.31µM*	11.2µM*
CCCCCc1cc(=O)oc2c(C(CCN3CCCC3)c3ccc(N(C)C)cc3)c(OC)cc(OC)c12 (configuration not stated)	8.91µM*	?	79.4µM*	11.2µM*	?
OCc1cn(-c2ccccc2)nc1-c1cc2ccccc2o1	0.8%	34.1%	56.2µM*	1.7%	.
Cc1ccc(S(=O)(=O)c2cc3c(=O)n4ccccc4nc3n(CCCN3CCOCC3)c2=N)cc1C	-15.9%[57.1 µM]	12.5%	-4.5%	-33.8%	11.5%
O=C(Nn1c(-c2ccc(Br)cc2)nc2ccccc2c1=O)c1cccnc1	.	-11.2%	23.2%	35.5µM*	-43.5%
